# Measured values as given in the supplement of paper PMC8975748.
# Where a name gives a salt, the structure may show the parent alone. ± gives the standard deviation of the averaged measurements.
# Tests used:
# [1] = test system: Saccharomyces cerevisiae BY4741 SeMeCo community; test: mean cell size (pixel area) (pixels); higher = larger cells; conditions: 10 µM; 24 h; SM minimal medium
# In short: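 A four-plasmid fluorescent Saccharomyces cerevisiae BY4741 community was tested; each plasmid complements one auxotrophy and carries a fluorescent marker. An overnight preculture at OD600 = 1.0 was diluted to OD600 = 0.3, and 70 µl was added to 384-well plates acoustically predosed with drug (final 10 µM) in SM medium for 24 h. Cells were fixed with paraformaldehyde and imaged by automated confocal microscopy, with analysis in Harmony. Mean cell pixel area per well is averaged over 3 replicates. Same SeMeCo high-content imaging drug screen: Selleck FDA-approved drugs at 10 µM, 24 h in SM medium, 384-well plates, 3 replicates.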
# [2] = test system: Saccharomyces cerevisiae BY4741 SeMeCo community; test: z-score of prototroph abundance vs DMSO median; higher = larger share of this subpopulation than in DMSO controls; conditions: 10 µM; 24 h; SM minimal medium; subpopulation (auxotrophy): Prototroph
# In short: (§1)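 Subpopulation abundance was reported as a z-score against the median of vehicle wells. The Saccharomyces cerevisiae BY4741 community, carrying four plasmids that each restored one auxotrophy and encoded a distinct fluorescent protein, was grown 24 h in minimal SM medium in 384-well plates holding library drugs at 10 µM final. Cells were paraformaldehyde-fixed and imaged by automated confocal microscopy, with single-auxotroph fluorescent strains used for thresholds and autofluorescence correction.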
# [3] = test system: Saccharomyces cerevisiae BY4741 SeMeCo community; test: z-score of subpopulation abundance vs DMSO median, subpopulation auxotrophic for M; higher = larger share of this subpopulation than in DMSO controls; conditions: 10 µM; 24 h; SM minimal medium; subpopulation (auxotrophy): M
# In short: as §1
# [4] = test system: Saccharomyces cerevisiae BY4741 SeMeCo community; test: z-score of subpopulation abundance vs DMSO median, subpopulation auxotrophic for L; higher = larger share of this subpopulation than in DMSO controls; conditions: 10 µM; 24 h; SM minimal medium; subpopulation (auxotrophy): L
# In short: as §1
# [5] = test system: Saccharomyces cerevisiae BY4741 SeMeCo community; test: z-score of subpopulation abundance vs DMSO median, subpopulation auxotrophic for U; higher = larger share of this subpopulation than in DMSO controls; conditions: 10 µM; 24 h; SM minimal medium; subpopulation (auxotrophy): U
# In short: as §1
# [6] = test system: Saccharomyces cerevisiae BY4741 SeMeCo community; test: z-score of subpopulation abundance vs DMSO median, subpopulation auxotrophic for H; higher = larger share of this subpopulation than in DMSO controls; conditions: 10 µM; 24 h; SM minimal medium; subpopulation (auxotrophy): H
# In short: as §1
# [7] = test system: Saccharomyces cerevisiae BY4741 SeMeCo community; test: z-score of subpopulation abundance vs DMSO median, subpopulation auxotrophic for LU; higher = larger share of this subpopulation than in DMSO controls; conditions: 10 µM; 24 h; SM minimal medium; subpopulation (auxotrophy): LU
# In short: as §1
# [8] = test system: Saccharomyces cerevisiae BY4741 SeMeCo community; test: z-score of subpopulation abundance vs DMSO median, subpopulation auxotrophic for LM; higher = larger share of this subpopulation than in DMSO controls; conditions: 10 µM; 24 h; SM minimal medium; subpopulation (auxotrophy): LM
# In short: as §1
# [9] = test system: Saccharomyces cerevisiae BY4741 SeMeCo community; test: z-score of subpopulation abundance vs DMSO median, subpopulation auxotrophic for HM; higher = larger share of this subpopulation than in DMSO controls; conditions: 10 µM; 24 h; SM minimal medium; subpopulation (auxotrophy): HM
# In short: as §1
# [10] = test system: Saccharomyces cerevisiae BY4741 SeMeCo community; test: z-score of subpopulation abundance vs DMSO median, subpopulation auxotrophic for HU; higher = larger share of this subpopulation than in DMSO controls; conditions: 10 µM; 24 h; SM minimal medium; subpopulation (auxotrophy): HU
# In short: as §1
# [11] = test system: Saccharomyces cerevisiae BY4741 SeMeCo community; test: z-score of subpopulation abundance vs DMSO median, subpopulation auxotrophic for UM; higher = larger share of this subpopulation than in DMSO controls; conditions: 10 µM; 24 h; SM minimal medium; subpopulation (auxotrophy): UM
# In short: as §1
# [12] = test system: Saccharomyces cerevisiae BY4741 SeMeCo community; test: z-score of subpopulation abundance vs DMSO median, subpopulation auxotrophic for HL; higher = larger share of this subpopulation than in DMSO controls; conditions: 10 µM; 24 h; SM minimal medium; subpopulation (auxotrophy): HL
# In short: as §1
# [13] = test system: Saccharomyces cerevisiae BY4741 SeMeCo community; test: z-score of subpopulation abundance vs DMSO median, subpopulation auxotrophic for HLU; higher = larger share of this subpopulation than in DMSO controls; conditions: 10 µM; 24 h; SM minimal medium; subpopulation (auxotrophy): HLU
# In short: as §1
# [14] = test system: Saccharomyces cerevisiae BY4741 SeMeCo community; test: z-score of subpopulation abundance vs DMSO median, subpopulation auxotrophic for HLM; higher = larger share of this subpopulation than in DMSO controls; conditions: 10 µM; 24 h; SM minimal medium; subpopulation (auxotrophy): HLM
# In short: as §1
# [15] = test system: Saccharomyces cerevisiae BY4741 SeMeCo community; test: z-score of subpopulation abundance vs DMSO median, subpopulation auxotrophic for LUM; higher = larger share of this subpopulation than in DMSO controls; conditions: 10 µM; 24 h; SM minimal medium; subpopulation (auxotrophy): LUM
# In short: as §1
# [16] = test system: Saccharomyces cerevisiae BY4741 SeMeCo community; test: z-score of subpopulation abundance vs DMSO median, subpopulation auxotrophic for HLUM; higher = larger share of this subpopulation than in DMSO controls; conditions: 10 µM; 24 h; SM minimal medium; subpopulation (auxotrophy): HLUM
# In short: as §1
SMILES,mean cell size [1],z-score of prototroph abundance [2],z-score of subpopulation abundance [3],z-score of subpopulation abundance [4],z-score of subpopulation abundance [5],z-score of subpopulation abundance [6],z-score of subpopulation abundance [7],z-score of subpopulation abundance [8],z-score of subpopulation abundance [9],z-score of subpopulation abundance [10],z-score of subpopulation abundance [11],z-score of subpopulation abundance [12],z-score of subpopulation abundance [13],z-score of subpopulation abundance [14],z-score of subpopulation abundance [15],z-score of subpopulation abundance [16]
Cc1c(Nc2ncccc2C(=O)O)cccc1C(F)(F)F [Flunixin Meglumin],12.6 ± 0.17,0.11,-0.95,-1.33,0.63,-0.33,-0.33,-1.23,-0.07,-0.19,0.51,-0.74,-1,-0.58,-0.14,0
CCN(CC)CCOC(=O)c1ccc(N)cc1 [Procaine],12.2 ± 0.13,0.34,-1.12,-0.42,1.32,-0.4,0.48,-0.46,-0.99,0.81,0.14,-0.79,-1.15,-1.03,0.13,-0.71
N[C@@H]1CONC1=O [D-Cycloserine],11.8 ± 0.15,-0.18,-0.07,1.05,-1,1.3,-0.16,0.54,-0.26,-0.43,-0.3,0.99,0.51,0.38,0.83,0.69
CCS(=O)(=O)CCn1c([N+](=O)[O-])cnc1C [Tinidazole],12.26 ± 0.046,0.58,-0.75,0.1,0.56,-1.03,0.29,0.29,-1.1,-0.4,,-0.55,0.09,-1.15,,-0.4
COCCOC(=O)C1=C(C)NC(C)=C(C(=O)OC(C)C)C1c1cccc([N+](=O)[O-])c1 (stereo unspecified) [Nimodipine],12.31 ± 0.09,0.04,-0.26,0.55,0.32,,-0.12,-0.2,-0.32,0.19,0.69,-0.61,-0.01,-0.43,0.35,
CN1[C@@H]2CC[C@H]1C[C@@H](OC(c1ccccc1)c1ccccc1)C2 [Benztropine mesylate],12.38 ± 0.057,1.01,-0.66,0.17,-0.32,-0.75,-0.21,0.22,-0.56,,-0.32,0.19,-0.48,-0.44,,-0.38
CCN1CCN(C(=O)N[C@@H](C(=O)N[C@@H]2C(=O)N3[C@@H]2SC(C)(C)[C@@H]3C(=O)O)c2ccccc2)C(=O)C1=O [Piperacillin Sodium],12.6 ± 0.14,-0.12,0.21,1.08,-0.72,-0.01,-0.03,0.88,1.21,-0.25,-0.96,0.54,0.68,0.59,0.86,-0.13
C[N+]1(C)[C@@H]2CC[C@H]1C[C@@H](OC(=O)C(O)c1ccccc1)C2 (stereo partly specified) [Homatropine Methylbromide],12.4 ± 0.32,0.29,-0.38,-0.63,0.46,-1.04,0.06,-1,-0.7,0.05,0.8,-0.55,0,-0.66,-0.14,-0.38
CCCN1CCCC[C@H]1C(=O)Nc1c(C)cccc1C [Ropivacaine],12.24 ± 0.031,0.72,0.5,-0.8,-0.73,,-1.21,0.11,-0.51,-0.86,,-0.66,-0.32,-0.22,-0.83,-0.55
Cc1ncc([N+](=O)[O-])n1CCOC(=O)c1ccccc1 [Metronidazole Benzoate],12.382 ± 0.0058,0.95,-0.51,-0.6,-0.16,-1.17,-1.05,-0.57,0.12,-1,-0.26,-0.69,-1.28,-0.79,-1.13,-0.51
C[C@H]1COc2c(N3CCN(C)CC3)c(F)cc3c(=O)c(C(=O)O)cn1c23 [Levofloxacin hydrate],12.5 ± 0.29,,0.54,1.32,0.27,0.26,1.73,,0.64,0.77,0.61,0.74,0.84,0.07,,0.84
COc1cc([C@@H]2c3cc4c(cc3[C@@H](O[C@@H]3O[C@@H]5CO[C@@H](c6cccs6)O[C@H]5[C@H](O)[C@H]3O)[C@H]3COC(=O)[C@H]23)OCO4)cc(OC)c1O [Teniposide],12.5 ± 0.04,-1.62,1.05,1.6,0.19,0.91,0.76,1.46,0.99,1.34,0.67,1.18,2.62,1,,0.55
COc1ccc2[nH]c([S@@+]([O-])Cc3ncc(C)c(OC)c3C)nc2c1 [NEXIUM (esomeprazole magnesium)],12.5 ± 0.14,-0.6,0.2,1.11,,,0.11,0.3,0.8,0.68,-1.82,1.91,1.46,1.32,0.51,-0.44
NC(=O)c1ncn([C@@H]2O[C@H](CO)[C@@H](O)[C@H]2O)n1 [Ribavirin],12.45 ± 0.12,-0.16,-0.5,-0.43,1.52,-0.52,0.48,-0.41,-0.41,0.42,0.53,,-0.19,-0.6,0.09,
O=C1CN(/N=C/c2ccc(-c3ccc([N+](=O)[O-])cc3)o2)C(=O)N1 [Dantrolene sodium],12.4 ± 0.18,,0.97,2.03,,0.84,-2.49,1.59,0.62,-3.33,-2.91,1.35,-0.91,1.18,-0.73,
c1cnc2cc3c(cc2n1)[C@@H]1CNC[C@H]3C1 [Varenicline Tartrate],12.1 ± 0.23,,-0.55,-0.32,-0.22,0.28,-0.66,0.09,-0.22,-0.05,-0.54,,-0.4,0.76,-0.39,0.16
Cc1ccc(O)c([C@H](CCN(C(C)C)C(C)C)c2ccccc2)c1 [Tolterodine tartrate],12.36 ± 0.069,-0.65,0.22,0.31,-0.01,-0.19,-0.23,1.32,,0.88,1.04,-0.22,0.29,-0.01,1.3,-0.2
O=c1ccc2ccc(OCCCCN3CCN(c4cccc5sccc45)CC3)cc2[nH]1 [Brexpiprazole],12.35 ± 0.092,-0.62,0.05,0.33,0.84,0.96,0.27,0.35,0.35,1.54,1.41,-0.02,-0.45,-0.13,1.05,-0.98
